The results in this text go back to PubChem BioAssay.

Structures are written as SMILES. Values without a mark were called inactive. Activity calls are given as the source filed them.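 The calls were made as follows: active = normalized viability below 100% at a tested concentration; inactive = the rest.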

In general, viability refers to a read-out of living cells in per cent, often relative to untreated cells.

The first experiment in a line: ovarian cancer cell viability with rucaparib, profiling panel, oncology-focused library, rucaparib conditional (AID 1508598). To be noted: patient-derived ovarian cancer cells, CellTiter-Glo viability, 144 h; at 0.313 µM; OCI-P5x cells; without rucaparib; stronger effect = lower value.
As to `CNC(=O)c1cc(Oc2ccc(NC(=O)Nc3ccc(Cl)c(C(F)(F)F)c3)c(F)c2)ccn1`, the viability is 117%.

With `O=C(CCCCCCC(=O)Nc1ccc([C@H]2O[C@@H](CSc3nc(-c4ccccc4)c(-c4ccccc4)o3)C[C@@H](c3ccc(CO)cc3)O2)cc1)NO`, the viability was 109%.

Take `CNC(=O)c1cc(COc2nnc(Nc3ccc(Cl)cc3)c3ccoc23)ccn1`: the viability is 111%.

Turning to `CS(=O)(=O)N1CCc2c(-c3cnc(N)nc3)nc(N3CCOCC3)nc21`, the viability is 107%.

In the case of `Nc1ccn([C@@H]2O[C@H](CO)[C@@H](O)C2(F)F)c(=O)n1`, the viability was 22.7% (active).

Still in this experiment, the particulars now being: patient-derived ovarian cancer cells, CellTiter-Glo viability, 144 h; at 1.25 µM; OCI-C5x cells; with rucaparib 10 µM; stronger effect = lower value; 100% = cells with rucaparib alone.
On to `CNC(=O)c1cc(Oc2ccc(NC(=O)Nc3ccc(Cl)c(C(F)(F)F)c3)c(F)c2)ccn1`, for which the viability is 107%.

For `O=C(CCCCCCC(=O)Nc1ccc([C@H]2O[C@@H](CSc3nc(-c4ccccc4)c(-c4ccccc4)o3)C[C@@H](c3ccc(CO)cc3)O2)cc1)NO`, the viability is 110%.

For the compound `CNC(=O)c1cc(COc2nnc(Nc3ccc(Cl)cc3)c3ccoc23)ccn1`, the viability is 106%.

In the case of `CS(=O)(=O)N1CCc2c(-c3cnc(N)nc3)nc(N3CCOCC3)nc21`, the viability is 75.9% (active).

Regarding `Nc1ccn([C@@H]2O[C@H](CO)[C@@H](O)C2(F)F)c(=O)n1`, the viability is 33.1% (active).

The experiment is the same for the next values; noted with them: patient-derived ovarian cancer cells, CellTiter-Glo viability, 144 h; at 1.25 µM; OCI-C5x cells; without rucaparib; stronger effect = lower value.
As for `CNC(=O)c1cc(Oc2ccc(NC(=O)Nc3ccc(Cl)c(C(F)(F)F)c3)c(F)c2)ccn1`, the viability is 104%.

`O=C(CCCCCCC(=O)Nc1ccc([C@H]2O[C@@H](CSc3nc(-c4ccccc4)c(-c4ccccc4)o3)C[C@@H](c3ccc(CO)cc3)O2)cc1)NO`: the viability was 139%.

Consider `CNC(=O)c1cc(COc2nnc(Nc3ccc(Cl)cc3)c3ccoc23)ccn1`, for which the viability was 114%.

Turning to `CS(=O)(=O)N1CCc2c(-c3cnc(N)nc3)nc(N3CCOCC3)nc21`, the viability is 118%.

For `Nc1ccn([C@@H]2O[C@H](CO)[C@@H](O)C2(F)F)c(=O)n1`, the viability is 30.2% (active).

The experiment is the same for the next values; noted with them: patient-derived ovarian cancer cells, CellTiter-Glo viability, 144 h; at 1.25 µM; OCI-P5x cells; with rucaparib 20 µM; stronger effect = lower value; 100% = cells with rucaparib alone.
Consider `CNC(=O)c1cc(Oc2ccc(NC(=O)Nc3ccc(Cl)c(C(F)(F)F)c3)c(F)c2)ccn1`, for which the viability is 103%.

With `O=C(CCCCCCC(=O)Nc1ccc([C@H]2O[C@@H](CSc3nc(-c4ccccc4)c(-c4ccccc4)o3)C[C@@H](c3ccc(CO)cc3)O2)cc1)NO`, the viability is 106%.

With `CNC(=O)c1cc(COc2nnc(Nc3ccc(Cl)cc3)c3ccoc23)ccn1`, the viability was 98.5% (active).

As to `CS(=O)(=O)N1CCc2c(-c3cnc(N)nc3)nc(N3CCOCC3)nc21`, the viability is 66.8% (active).

Take `Nc1ccn([C@@H]2O[C@H](CO)[C@@H](O)C2(F)F)c(=O)n1`: the viability was 53.9% (active).
